Reference: ChEMBL document CHEMBL1961873, “Compounds: GSK PKIS; Assays: Nanosyn kinase panel” (2012)
Values joined by “and” are separate entries in the source; they are usually repeats but may differ in a detail not shown here. Equal values may be shown once.

Assays:
[1] = biological target: Serine/threonine-protein kinase MRCK alpha (Homo sapiens) (UniProt Q5VT25); details: at 0.1 µM
[2] = biological target: Serine/threonine-protein kinase MRCK alpha (Homo sapiens) (UniProt Q5VT25); details: at 1 µM
[3] = biological target: Serine/threonine-protein kinase MRCK beta (Homo sapiens) (UniProt Q9Y5S2); details: at 0.1 µM
[4] = biological target: Serine/threonine-protein kinase MRCK beta (Homo sapiens) (UniProt Q9Y5S2); details: at 1 µM
[5] = biological target: Ribosomal protein S6 kinase alpha-5 (Homo sapiens) (UniProt O75582); details: at 0.1 µM
[6] = biological target: Ribosomal protein S6 kinase alpha-5 (Homo sapiens) (UniProt O75582); details: at 1 µM
[7] = biological target: Ribosomal protein S6 kinase alpha-4 (Homo sapiens) (UniProt O75676); details: at 0.1 µM
[8] = biological target: Ribosomal protein S6 kinase alpha-4 (Homo sapiens) (UniProt O75676); details: at 1 µM
[9] = biological target: Ribosomal protein S6 kinase beta-1 (Homo sapiens) (UniProt P23443); details: at 0.1 µM
[10] = biological target: Ribosomal protein S6 kinase beta-1 (Homo sapiens) (UniProt P23443); details: at 1 µM
[11] = biological target: T1, 3-phosphoinositide-dependent protein kinase 1 (Homo sapiens) (UniProt O15530); details: at 0.1 µM;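 note: values are mean inhibition of PDK1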
T1 sequence (whole entry): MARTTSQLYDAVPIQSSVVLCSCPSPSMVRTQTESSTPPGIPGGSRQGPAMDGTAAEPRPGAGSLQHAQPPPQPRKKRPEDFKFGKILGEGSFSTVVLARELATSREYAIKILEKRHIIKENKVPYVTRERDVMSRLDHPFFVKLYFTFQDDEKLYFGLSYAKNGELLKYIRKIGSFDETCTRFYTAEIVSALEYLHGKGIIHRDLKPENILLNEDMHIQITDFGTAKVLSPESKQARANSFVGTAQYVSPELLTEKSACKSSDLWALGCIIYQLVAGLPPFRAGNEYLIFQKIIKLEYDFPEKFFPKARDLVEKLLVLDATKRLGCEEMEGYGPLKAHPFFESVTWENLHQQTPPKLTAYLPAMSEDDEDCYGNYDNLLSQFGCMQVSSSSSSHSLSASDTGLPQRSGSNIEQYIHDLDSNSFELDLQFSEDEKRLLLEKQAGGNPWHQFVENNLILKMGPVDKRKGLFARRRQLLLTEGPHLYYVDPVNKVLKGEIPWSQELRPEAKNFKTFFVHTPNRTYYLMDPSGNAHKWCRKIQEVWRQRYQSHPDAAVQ

[12] = biological target: cAMP-dependent protein kinase catalytic subunit alpha (Homo sapiens) (UniProt P17612); details: at 0.1 µM
[13] = biological target: cAMP-dependent protein kinase catalytic subunit alpha (Homo sapiens) (UniProt P17612); details: at 1 µM
[14] = biological target: Protein kinase C alpha type (Homo sapiens) (UniProt P17252); details: at 0.1 µM
[15] = biological target: Protein kinase C alpha type (Homo sapiens) (UniProt P17252); details: at 1 µM
[16] = biological target: Protein kinase C beta type (Homo sapiens) (UniProt P05771); details: at 0.1 µM
[17] = biological target: Protein kinase C beta type (Homo sapiens) (UniProt P05771); details: at 1 µM
[18] = biological target: Protein kinase C eta type (Homo sapiens) (UniProt P24723); details: at 0.1 µM
[19] = biological target: Protein kinase C eta type (Homo sapiens) (UniProt P24723); details: at 1 µM
[20] = biological target: Protein kinase C gamma type (Homo sapiens) (UniProt P05129); details: at 0.1 µM;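 note: values are mean percent inhibition of PKC gamma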

Sequence of Ribosomal protein S6 kinase alpha-5 (Homo sapiens) (O75582 whole entry, looked up): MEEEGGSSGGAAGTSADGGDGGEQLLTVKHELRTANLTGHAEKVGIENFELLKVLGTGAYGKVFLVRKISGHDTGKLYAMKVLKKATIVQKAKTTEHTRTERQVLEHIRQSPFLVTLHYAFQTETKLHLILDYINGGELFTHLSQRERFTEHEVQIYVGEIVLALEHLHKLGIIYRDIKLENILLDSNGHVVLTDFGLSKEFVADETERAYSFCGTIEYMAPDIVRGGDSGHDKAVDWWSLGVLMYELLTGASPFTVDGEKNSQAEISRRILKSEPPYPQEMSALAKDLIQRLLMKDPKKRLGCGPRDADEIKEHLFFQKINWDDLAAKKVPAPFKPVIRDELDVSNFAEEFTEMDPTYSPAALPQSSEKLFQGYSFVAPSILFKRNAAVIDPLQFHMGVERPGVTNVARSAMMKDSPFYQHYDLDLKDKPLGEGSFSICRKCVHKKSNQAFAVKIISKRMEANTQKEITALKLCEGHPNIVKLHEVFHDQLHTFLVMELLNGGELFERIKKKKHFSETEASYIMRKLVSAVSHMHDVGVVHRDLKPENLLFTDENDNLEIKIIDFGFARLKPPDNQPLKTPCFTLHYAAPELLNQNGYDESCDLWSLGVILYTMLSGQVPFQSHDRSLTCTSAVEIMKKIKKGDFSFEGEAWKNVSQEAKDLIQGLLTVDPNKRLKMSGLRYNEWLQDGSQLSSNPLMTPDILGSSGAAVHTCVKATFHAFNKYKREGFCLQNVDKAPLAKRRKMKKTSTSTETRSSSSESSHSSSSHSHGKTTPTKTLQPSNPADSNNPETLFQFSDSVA
Sequence of Protein kinase C beta type (Homo sapiens) (P05771 2-671 limits assumed): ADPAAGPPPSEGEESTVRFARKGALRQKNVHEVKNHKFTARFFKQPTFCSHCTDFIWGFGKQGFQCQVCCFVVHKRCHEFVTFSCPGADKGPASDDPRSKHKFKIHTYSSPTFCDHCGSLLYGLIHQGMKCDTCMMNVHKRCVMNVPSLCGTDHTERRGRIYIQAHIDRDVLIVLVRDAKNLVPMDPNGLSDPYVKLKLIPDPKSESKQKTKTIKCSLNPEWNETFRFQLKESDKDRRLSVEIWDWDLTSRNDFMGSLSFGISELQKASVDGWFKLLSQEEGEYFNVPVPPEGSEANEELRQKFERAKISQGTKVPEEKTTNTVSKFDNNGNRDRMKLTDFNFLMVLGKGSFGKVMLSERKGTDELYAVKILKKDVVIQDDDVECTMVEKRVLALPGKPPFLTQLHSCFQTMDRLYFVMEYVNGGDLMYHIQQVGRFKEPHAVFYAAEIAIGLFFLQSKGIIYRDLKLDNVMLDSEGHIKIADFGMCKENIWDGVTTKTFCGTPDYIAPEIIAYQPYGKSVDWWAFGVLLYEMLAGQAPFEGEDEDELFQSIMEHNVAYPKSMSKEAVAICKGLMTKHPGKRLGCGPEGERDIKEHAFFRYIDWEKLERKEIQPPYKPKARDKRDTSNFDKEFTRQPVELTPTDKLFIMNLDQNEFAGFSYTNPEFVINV
Sequence of Ribosomal protein S6 kinase beta-1 (Homo sapiens) (P23443 whole entry, looked up): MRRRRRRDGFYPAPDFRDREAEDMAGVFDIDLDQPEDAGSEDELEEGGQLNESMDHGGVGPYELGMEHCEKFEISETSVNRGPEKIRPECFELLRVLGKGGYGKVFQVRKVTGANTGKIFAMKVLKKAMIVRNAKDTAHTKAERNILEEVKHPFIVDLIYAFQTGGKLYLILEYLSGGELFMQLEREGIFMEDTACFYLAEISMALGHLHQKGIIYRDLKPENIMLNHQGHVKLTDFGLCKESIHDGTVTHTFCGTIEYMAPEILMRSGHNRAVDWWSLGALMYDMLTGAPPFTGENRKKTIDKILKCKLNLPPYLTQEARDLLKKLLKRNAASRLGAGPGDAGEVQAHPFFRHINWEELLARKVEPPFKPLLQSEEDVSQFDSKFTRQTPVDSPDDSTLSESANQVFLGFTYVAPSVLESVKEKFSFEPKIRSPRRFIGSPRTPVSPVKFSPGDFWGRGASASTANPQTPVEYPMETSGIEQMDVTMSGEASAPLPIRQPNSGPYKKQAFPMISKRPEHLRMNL
Sequence of Serine/threonine-protein kinase MRCK beta (Homo sapiens) (Q9Y5S2 whole entry): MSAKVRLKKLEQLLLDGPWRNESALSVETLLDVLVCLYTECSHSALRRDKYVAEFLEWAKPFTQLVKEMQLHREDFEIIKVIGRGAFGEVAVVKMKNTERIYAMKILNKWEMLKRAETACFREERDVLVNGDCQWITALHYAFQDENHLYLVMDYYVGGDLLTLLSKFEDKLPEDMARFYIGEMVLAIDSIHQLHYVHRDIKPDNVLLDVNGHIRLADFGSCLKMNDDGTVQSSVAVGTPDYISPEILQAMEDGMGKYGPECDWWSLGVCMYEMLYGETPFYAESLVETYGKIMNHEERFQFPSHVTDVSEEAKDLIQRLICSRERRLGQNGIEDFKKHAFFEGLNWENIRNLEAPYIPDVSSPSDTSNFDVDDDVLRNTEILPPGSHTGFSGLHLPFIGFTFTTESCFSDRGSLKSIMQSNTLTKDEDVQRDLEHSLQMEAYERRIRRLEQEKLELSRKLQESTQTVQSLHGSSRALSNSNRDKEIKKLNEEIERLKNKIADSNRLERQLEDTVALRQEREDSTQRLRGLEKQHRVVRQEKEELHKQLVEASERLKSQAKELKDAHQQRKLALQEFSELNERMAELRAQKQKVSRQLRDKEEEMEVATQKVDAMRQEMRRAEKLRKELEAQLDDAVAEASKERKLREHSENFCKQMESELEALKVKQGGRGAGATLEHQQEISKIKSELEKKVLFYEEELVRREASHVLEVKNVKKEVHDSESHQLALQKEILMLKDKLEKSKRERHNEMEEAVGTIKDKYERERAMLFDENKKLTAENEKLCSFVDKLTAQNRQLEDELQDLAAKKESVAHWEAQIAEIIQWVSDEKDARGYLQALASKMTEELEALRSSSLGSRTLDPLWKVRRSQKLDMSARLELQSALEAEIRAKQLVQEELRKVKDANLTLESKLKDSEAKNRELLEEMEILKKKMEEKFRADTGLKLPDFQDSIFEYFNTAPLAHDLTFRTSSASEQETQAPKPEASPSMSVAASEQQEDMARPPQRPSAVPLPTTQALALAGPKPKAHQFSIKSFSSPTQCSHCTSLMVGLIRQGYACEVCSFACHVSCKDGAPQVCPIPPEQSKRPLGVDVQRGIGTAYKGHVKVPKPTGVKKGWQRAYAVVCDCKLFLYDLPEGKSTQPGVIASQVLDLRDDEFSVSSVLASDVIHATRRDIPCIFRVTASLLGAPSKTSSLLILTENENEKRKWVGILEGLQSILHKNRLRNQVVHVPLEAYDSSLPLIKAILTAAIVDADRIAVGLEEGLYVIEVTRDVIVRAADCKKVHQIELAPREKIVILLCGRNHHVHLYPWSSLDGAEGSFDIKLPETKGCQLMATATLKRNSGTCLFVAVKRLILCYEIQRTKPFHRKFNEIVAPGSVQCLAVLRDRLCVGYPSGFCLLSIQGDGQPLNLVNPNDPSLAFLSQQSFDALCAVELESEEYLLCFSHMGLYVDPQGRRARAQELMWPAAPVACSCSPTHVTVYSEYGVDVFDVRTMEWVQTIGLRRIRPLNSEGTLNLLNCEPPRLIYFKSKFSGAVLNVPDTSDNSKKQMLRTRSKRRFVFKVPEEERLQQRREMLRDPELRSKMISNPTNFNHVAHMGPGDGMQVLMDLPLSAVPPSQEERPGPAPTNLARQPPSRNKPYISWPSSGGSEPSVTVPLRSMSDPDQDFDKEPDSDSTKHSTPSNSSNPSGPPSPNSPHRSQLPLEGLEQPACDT

Compound | inhibition [1] | inhibition [2] | inhibition [3] | inhibition [4] | inhibition [5] | inhibition [6] | inhibition [7] | inhibition [8] | inhibition [9] | inhibition [10] | inhibition [11] | inhibition [12] | inhibition [13] | inhibition [14] | inhibition [15] | inhibition [16] | inhibition [17] | inhibition [18] | inhibition [19] | inhibition [20]
CNC(=O)c1ncccc1Nc1nc(Nc2cc3c(cc2OC)CCCN3C(=O)CN(C)C)nc2[nH]ccc12 | -0.11% | 2.88% | 1.2% | 2.41% | 3.81% | 3.98% | 2.93% | 5.8% | 2.79% | 3.62% | 3.18% | 1.72% | 2.56% | 1.68% | 10.7% | 1.41% | 1.37% | 2.78% | 1.52% | 5.68%
CCS(=O)(=O)c1ccc(OC)c(Nc2ncc(-c3cccc(C(C)=O)c3)o2)c1 | -0.63% | 3.28% | -1.42% | -0.03% | 2.8% | 4.68% | 0.6% | 2.7% | 1.32% | 2.57% | 0.17% | 1.47% | 1.88% | 0.74% | 0.95% | -0.44% | 3.77% | 3.76% | 3.11% | 2.68%
CN1CCN(Cc2ccc(-c3cc4ncnc(Nc5ccc(OCc6cccc(F)c6)c(Cl)c5)c4s3)o2)CC1 | -1.39% and -0.36% | -3.23% and 2% | -0.68% and -0.01% | -1.28% and -0.15% | 7.37% and 3.64% | 6.3% and 5.71% | 1.66% and 2.85% | 1.25% and 4.7% | 0.39% and 0.55% | 1.79% and 5.31% | 14.8% and 0.07% | 1.2% and 3.28% | 5.56% and 3.03% | 0.64% and 0.88% | 1.87% and 2.52% | -1.25% and 0.04% | 0.12% and 3.28% | 4.86% and 6.13% | 3.75% and 6.04% | 0.69% and 2.55%
COc1ccc2ncn(-c3cc(O[C@H](C)c4ccccc4C(F)(F)F)c(C(N)=O)s3)c2c1 | -0.19% | 2.79% | 0.61% | 2.31% | -0.46% | -0.11% | 0.7% | 2.33% | 0.7% | -0.16% | 0.59% | 0.69% | 0.52% | 0.07% | 0.04% | 0.44% | 1.04% | 1.89% | 1.45% | -2.52%
CCn1c(-c2nonc2N)nc2cncc(C(=O)NCCNC)c21 | 14.6% | 69.9% | 23.3% | 66.7% | 55.2% | 76.8% | 35.5% | 71.4% | 31.9% | 78.2% | 1.56% | 42.5% | 78.2% | 15.5% | 58.2% | 61.1% | 74.4% | 73.9% | 93.6% | 6.21%
CN1CCC(n2cnc(-c3ccc(F)cc3)c2-c2ccnc(NCCO)n2)CC1 | 0.14% | 2.92% | -1.48% | 0.28% | 3.35% | 4.7% | 1.86% | 4.02% | 0.69% | 1.98% | 1.23% | 2.28% | 4.71% | 1.14% | 6.57% | 0.78% | 5.76% | 3.08% | 2.5% | 3.49%
CN1CCC(C(=O)Nc2n[nH]c3nc(-c4ccc(O)cc4)c(Br)cc23)CC1 | 2.05% and 4.4% | 21.6% and 19.5% | 1.99% and 0.84% | 12.8% and 12.7% | 1.62% and 0.25% | 3.91% and 1.49% | 2.85% and 1.78% | 5.51% and 1.19% | 0.96% and -0.21% | 2.58% and -0.02% | 0.58% and 1.23% | -1.53% and 1.47% | 1.39% and 2.8% | -2.91% and 0.74% | 7.49% and 11.2% | 2.04% and 0.96% | 13.9% and 10.2% | 3.63% and 1.62% | 8.67% and 3.54% | 4.29% and -2.24%
CCS(=O)(=O)c1ccc(OC)c(Nc2ncc(-c3cccc(F)c3)o2)c1 | 4.37% | 2.99% | 0.15% | 0.78% | 5.29% | 7.75% | 4.36% | 5.01% | 2.77% | 5.19% | 4.01% | 2.45% | 6.7% | 1.28% | 3.32% | -1.13% | 2.28% | 3.12% | 3.91% | 5.17%
c1ccc(-c2n[nH]cc2-c2ccnc(-c3ccc(OCCn4ccnc4)cc3)c2)nc1 | -0.22% | -0.54% | 1.02% | 2.11% | -4.46% | -0.29% | 0.76% | 3.98% | 0.32% | 0.33% | 0.22% | 0.39% | 4.32% | 0.35% | 0.47% | 0.31% | 0.68% | -2.29% | -0.53% | 0.17%
O=C1Nc2ccccc2/C1=C1\CCc2cc(O)ccc21 | 0.14% | 0.38% | 1.68% | 1.65% | 1.96% | 10.1% | 16.3% | 56.7% | 2.81% | 11.6% | 15.1% | 2.16% | 4.57% | 1.24% | 2.87% | 0.69% | 1.16% | 2.22% | 3.7% | 2.96%
c1cnn2ncc(-c3ccnc(NCCCN4CCOCC4)n3)c2c1 | -0.89% | -2.56% | 0.55% | 3.84% | 6.61% | 6.41% | 5.88% | 7.41% | 2.05% | 2.73% | 1.41% | 2.68% | 5.3% | 0.87% | 2.26% | 2.73% | 5.57% | 3.67% | 2.05% | 3.52%
COc1ccc(-c2nn3ncccc3c2-c2ccnc(Nc3ccc(F)c(F)c3)n2)cc1 | 0.67% | 4.1% | -0.01% | -0.11% | 3.92% | 6.45% | 3.37% | 4.5% | 1.91% | 2.58% | 0.91% | 1.99% | 3.24% | 0.39% | 1.74% | 1.53% | 5.16% | 1.15% | 7.16% | 4.72%
